HT1080 IDH1KD tx = kills HT-1080 cells with IDH1 knockdown | 360,000 compounds, 2% hits | Potency, µM (titrated, usually from 46.1 µM), without a hit: at the highest dose activity, negative = toxicity, hits mostly cytotoxic | HT-1080 IDH1 knockdown viability, ATP luminescence, 48 h;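 also: potency is read from the fitted curve at half-maximal effect; 0% = DMSO wells and -100% = cell-free medium wells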
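IDH1KD HT-1080 cells, 750/well, RPMI + 5% FBS; compound pinned after 2 h settling; 48 h, 37 °C; CellTiter-Glo luminescence; % activity normalised to DMSO and no-cell wells; curves fitted, classed by r2 and efficacy.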
DT40 TDP1 no CPT = qHTS for Inhibitors of human tyrosyl-DNA phosphodiesterase 1 (TDP1): qHTS in cells in absence of CPT | Potency, µM (top dose mostly 46.2 µM), without a hit: at the highest dose activity change, negative = growth inhibition, most hits filed as inhibitors | DT40 Tdp1-/- hTDP1 cells, no CPT, ATP luminescence, 48 h | AID 686978, 2013 | 420,000 compounds, 15% hits; also: potency is read from the fitted curve at half-maximal effect; nearly all actives have a fitted effect of over 55% in size
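Camptothecin absent (DMSO only). Human TDP1-complemented DT40 knockout cells, 400 cells/well, 37 °C for minimum 48 hr; ATP measured via CellTiter-Glo, 30 min dark incubation, luminescence.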
IL1B secr inh = blocks inflammasome-driven IL-1 beta release; 360,000 compounds, 4.7% hits; THP-1 LPS/ATP IL-1B secretion, AlphaLISA, 16 h; hits give low values; AID 743279; activity change, % at 57.5 µM; in the data active = activity change below about -50%; inconclusive = mostly about -30% to -49%
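Secreted IL-1B measured by AlphaLISA bead assay after 16 h compound exposure of THP-1 cells; compounds (final up to 57.5 uM) added 1 h before LPS (250 ng/mL) and ATP (1.25 mM) stimulation; lower signal means less secretion.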
HT1080-NT tox = kills 2HG-producing HT-1080-NT fibrosarcoma cells | 360,000 compounds, 1.6% hits | Potency, µM (titrated, usually from 46.1 µM), inactives show at the highest dose activity, negative = less viability, usual class: cytotoxic | HT-1080-NT fibrosarcoma viability, CellTiter-Glo ATP luminescence, 48 h;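 also: NT is the 2HG producing partner of a matched IDH1 knockdown line; potency is read from the fitted curve at half-maximal effect; 0% = DMSO-treated cells and -100% = media-only wells without cells; nearly all actives have a fitted effect of over 55% in size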
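HT-1080-NT; 750 cells/well; 5% FBS RPMI; 48 h compound, 37 degrees C; CellTiter-Glo luminescence; curve fitting and curve-class assignment.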
DT40 TDP1 CPT = DT40-hTDP1 cell growth loss with CPT. chicken DT40 Tdp1-/-;hTDP1 cells + 20 nM CPT, ATP luminescence, 48 h. Potency, µM (highest dose often 46.2 µM), for the others: top-dose activity change, negative = growth inhibition, usual class: inhibitors. 420,000 compounds, 12% hits. AID 686979; also: potency is read from the fitted curve at half-maximal effect; nearly all actives have a fitted effect of over 55% in size
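Chicken DT40 Tdp1-/- cells stably complemented with human TDP1 were seeded at 400 cells/well in medium containing 20 nM camptothecin, exposed to pin-transferred compounds, and grown at 37 °C for at least 48 hr. Viability was read as ATP luminescence.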
The depositor's hits bear a star; i = inactive; u = inconclusive; x = not tested or not shown; [ ] = dose if it differs, or a comment. The list is not random: actives were taken first. Their share in the collection is about 19%. Unless noted, calls follow the shape of the dose curve; as a rule, active = well fitted curve in the direction sought with a large enough effect; inconclusive = small, poorly fitted or top-dose-only effect, or another doubt; inactive = no such curve, though single readings can be large; an effect the other way counts as inactive or inconclusive. Unless noted, % is scaled to controls: 0 for no effect and ±100 for the full control effect.

SMILES	HT1080 IDH1KD tx	DT40 TDP1 no CPT	IL1B secr inh	HT1080-NT tox	DT40 TDP1 CPT
C=CCc1cccc2cc(C(=O)N3CCN(C(=O)c4ccccc4)CC3)c(=O)oc12	4%	-27%	-7	-14%	-2%
Cc1cccc(-n2ncc3c2CCCC3NC(=O)C2=CC(=O)CC(C)(C)O2)c1C (centres undefined)	-18%	8.2µM*	i	u	4.6µM*
Cc1ccc(CNC(=O)C(C)OC(=O)c2cccs2)cc1 (centres undefined)	24%	-2%	136	11%	-10%
O=c1cnc2cncnc2n1Cc1ccccc1	x	7.3µM*	x	x	5.8µM*
Cc1ccc(OCC(=O)Nc2oc(-c3ccccc3)c(-c3ccccc3)c2C#N)cc1	u	16µM*	0	u	21µM*
Oc1ccc(Cl)cc1CNCc1cccc2ccccc12	5%	u	-21	0%	u
O=C(NCc1ccccc1)c1ccc(CSc2nc3cccnc3n2Cc2cccc(F)c2)cc1	x	10µM*	x	x	13µM*
Cc1cc(C)c(C(=O)c2ccc(C(=O)NC(C)(C)C)cc2)c(C)c1	-4%	-27%	-15	4%	-19%
O=C(COC(=O)CN1C(=O)C2CCCCC2C1=O)NCc1ccc(Cl)cc1Cl (centres undefined)	2%	5%	-3	1%[9.24 µM]	-24%
COc1ccc(Nc2cc(C)c3cc(NC(=O)COc4cccc(C)c4)ccc3n2)cc1	x	15µM*	x	x	16µM*
Cc1nc2ccc(NC(=O)c3nn(CC(C)C)c(=O)c4ccccc34)cc2s1	-14%	u	-85*	0%	u
O=c1c2sc3nc(N4CCOCC4)c4c(c3c2ncn1-c1ccccc1)CCCC4	-3%	u	-60*	-9%	u
COc1ccc2nc(SCC(=O)NCc3ccc(F)cc3)[nH]c2c1	-2%	u	4	11%	u
CC1(C)CC(=O)C(=Cc2cn(-c3ccccc3)nc2-c2ccc(Cl)cc2)C(=O)C1	u	21µM*	0	18%	9.2µM*
COc1cc(=O)n2c(c1C(=O)N(C)Cc1nonc1C)CCN(Cc1ccsc1)CC2	x	-9%	x	x	7%[9.04 µM]
COc1ccc(-n2c(C)cc(C(=O)COc3ccc(C)nc3[N+](=O)[O-])c2C)cc1	3%	3.7µM*	13	8%	5.2µM*
O=C(N/N=C\c1c(O)ccc2ccccc12)c1ccc(S(=O)(=O)N2CCCCC2)cc1	u	3.7µM*	99	u	3.3µM*
Cc1cccc(NC(=S)NC2CC3CCCC(C2)N3Cc2cccs2)c1 (centres undefined)	u	23µM*	-78*	u	23µM*
Cn1c(N)c(Br)c(-c2ccc(F)cc2)c(C#N)c1=O	-15%	-15%	26	-1%	0%
CCOC(=O)N1CCN(S(=O)(=O)c2ccc(C(=O)Nc3sc4c(c3C(=O)OC)CCN(C)C4)cc2)CC1	u	u	-100*	18µM*	u
CNC(C)C(=O)NC(C(=O)NC(C)C(=O)Nc1cccc2ccccc12)C(C)C (centres undefined)	11%	-1%	0	8%	0%
O=c1c(Cl)c(N/N=C/c2ccc(Br)cc2)cnn1-c1ccccc1	u	u	-14	u	u
NC(=O)c1ccccc1NC(=O)Nc1cccc(Cl)c1Cl	-1%	9.2µM*	-6	-15%	5.8µM*
O=C(CSc1nccn1-c1ccc(Cl)cc1)N1CCCc2ccccc21	0%	15µM*	-11	0%	u
Oc1ccc(Cl)cc1-c1cc(-c2cccc(Br)c2)n[nH]1	-28%	18µM*	-14	-24%	16µM*
O=C(c1ccccc1)c1ccc(-n2ccnc2)c([N+](=O)[O-])c1	2%	21µM*	20	7%	-26%
CCN(CC)S(=O)(=O)c1ccc2c(c1)c(=O)c(C(=O)N1CCN(c3ccccc3OC)CC1)cn2C	x	u	x	x	-1%
COc1ccc(C(=O)CC(=O)C(=O)Nc2cc(C)ccc2C)cc1	u	u	49	-24%	-103%

Assay outcomes (PubChem BioAssay)
